According to the supplement of paper PMC8728848:
This is one part of a sample in which the strongest signals are shown more often than they occur.

Columns and labels:
Assay in all cases: glycan array binding signal (z-score within array); higher = stronger binding
Details in all cases: glycan notation: IUPAC condensed, linker removed
GalNAc(a1-3)Gal = system: GalNAc(a1-3)Gal
Procedure, shortened: (§1)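 Arrays were curated from the Consortium for Functional Glycomics database, 3228 in total, and kept only where the protein sequence was available. Binding is expressed as a within-array Z-score. This score was averaged across arrays of the same protein sequence at different concentrations or buffers and across linkers, and negative values can be read as non-binding.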

GalNAc(b1-6)GalNAc = system: GalNAc(b1-6)GalNAc
Procedure, shortened: as §1

Glc(a1-6)Glc(a1-6)Glc = system: Glc(a1-6)Glc(a1-6)Glc
Procedure, shortened: as §1

Glc(b1-4)Glc = system: Glc(b1-4)Glc
Procedure, shortened: as §1

Glc(b1-6)Glc = system: Glc(b1-6)Glc
Procedure, shortened: as §1

GlcA(b1-3)Gal = system: GlcA(b1-3)Gal
Procedure, shortened: as §1

GlcA(b1-3)GlcNAc = system: GlcA(b1-3)GlcNAc
Procedure, shortened: as §1

GalNAc(b1-3)GlcNAc = system: GalNAc(b1-3)GlcNAc
Procedure, shortened: as §1

GalNAc3S(b1-4)GlcNAc = system: GalNAc3S(b1-4)GlcNAc
Procedure, shortened: as §1

[1] = system: Glc(a1-4)Glc(a1-4)Glc(a1-4)Glc
Procedure, shortened: as §1

[2] = system: GalNAc(b1-3)Gal(a1-4)Gal(b1-4)GlcNAc
Procedure, shortened: as §1

GalNAc(b1-4)Gal(b1-4)Glc = system: GalNAc(b1-4)Gal(b1-4)Glc
Procedure, shortened: as §1

[3] = system: GalNAc(b1-4)GlcNAc(b1-2)Man(a1-3)[GalNAc(b1-4)GlcNAc(b1-2)Man(a1-6)]Man(b1-4)GlcNAc(b1-4)GlcNAc
Procedure, shortened: as §1

[4] = system: GlcA3S(b1-3)Gal(b1-4)GlcNAc(b1-2)Man
Procedure, shortened: as §1

[5] = system: GalNAc(b1-3)Gal(a1-6)Gal(b1-4)Glc
Procedure, shortened: as §1

[6] = system: GalNAc(a1-3)GalNAc(b1-3)Gal(a1-4)Gal(b1-4)Glc
Procedure, shortened: as §1

Glc(a1-4)Glc = system: Glc(a1-4)Glc
Procedure, shortened: as §1

GalNAc(b1-3)GalNAc = system: GalNAc(b1-3)GalNAc
Procedure, shortened: as §1

[7] = system: GalNAc(b1-4)GlcNAc(b1-3)GalNAc(b1-4)GlcNAc
Procedure, shortened: as §1

GalNAc4S6S(b1-4)GlcNAc = system: GalNAc4S6S(b1-4)GlcNAc
Procedure, shortened: as §1

## Actinohivin (Actinomycete K97)
GalNAc(a1-3)Gal
  glycan array binding signal (z-score): -0.192
GalNAc(b1-6)GalNAc
  glycan array binding signal (z-score): -0.188

## SpGH101 (Streptococcus pneumoniae), Q8DR60
Glc(a1-6)Glc(a1-6)Glc
  glycan array binding signal (z-score): -0.103
Glc(b1-4)Glc
  glycan array binding signal (z-score): -0.147
Glc(b1-6)Glc
  glycan array binding signal (z-score): -0.186
GlcA(b1-3)Gal
  glycan array binding signal (z-score): -0.183
GlcA(b1-3)GlcNAc
  glycan array binding signal (z-score): 3.66

## AgI/II Vhelical-GFP (Streptococcus mutans)
GalNAc(a1-3)Gal
  glycan array binding signal (z-score): -0.061
GalNAc(b1-3)GlcNAc
  glycan array binding signal (z-score): -0.152
GalNAc3S(b1-4)GlcNAc
  glycan array binding signal (z-score): -0.11
[1]
  glycan array binding signal (z-score): -0.13
Glc(a1-6)Glc(a1-6)Glc
  glycan array binding signal (z-score): -0.269

## GspB (Streptococcus gordonii), Q939N5
GlcA(b1-3)Gal
  glycan array binding signal (z-score): -0.677

## AgI/IIC123-GFP (Streptococcus mutans)
[2]
  glycan array binding signal (z-score): 1.61
GalNAc(b1-4)Gal(b1-4)Glc
  glycan array binding signal (z-score): -0.438
[3]
  glycan array binding signal (z-score): -0.272
[4]
  glycan array binding signal (z-score): 3.12

## BambL (Burhholderia ambifaria), Q0B4G1
[5]
  glycan array binding signal (z-score): -0.314
GalNAc(b1-4)Gal(b1-4)Glc
  glycan array binding signal (z-score): -0.316

## SiiE (Salmonella typhimurium), A0A0H3NVH0
[6]
  glycan array binding signal (z-score): -1.13
Glc(a1-4)Glc
  glycan array binding signal (z-score): -0.099

## Epa22
[5]
  glycan array binding signal (z-score): -0.822

## LcI (Legionella pneumophila)
GalNAc(b1-3)GalNAc
  glycan array binding signal (z-score): -0.554
[7]
  glycan array binding signal (z-score): -0.365
GalNAc4S6S(b1-4)GlcNAc
  glycan array binding signal (z-score): -0.709
